ssDAF-12 act = S. stercoralis DAF-12 activation, primary screen. HEK293 ssDAF-12/GRIP1 lit1-tk-luc reporter, luminescence; % of 3 µM dafachronic acid response. activation, % at 6.8 µM. 370,000 compounds, 1% hits;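 active = activation above the mean over all tested compounds plus 3 SD, cut at about 0.9% in these data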;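 note: 0% = DMSO-only wells and 100% = 3 µM delta7-dafachronic acid wells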
hcDAF12 agonist = activators of H. contortus DAF-12 nuclear receptor | HEK293 hcDAF-12 lit1-tk-luc reporter, luminescence; 0% DMSO, 100% Δ7-dafachronic acid | activation, % at 6.8 µM | 370,000 compounds, 1.4% hits | AID 652067;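 active = activation above the mean of all tested compounds plus 3 SD, cut at about 5.5% in these data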;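 note: 100% = response to 3 µM Δ7-dafachronic acid high control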
DAX1 inh-1 = NR0B1 (DAX1) inhibition | P51843 | HEK293 Gal4-DAX1 luciferase reporter, luminescence | inhibition, % at 6.75 µM | 340,000 compounds, 0.99% hits;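 active = inhibition above the mean over all tested compounds plus 3 SD, cut at about 4.2% in these data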;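 note: 0% = DAX1-transfected cells with DMSO and 100% = empty-vector control cells with DMSO; inhibition shows as a rise in luminescence from relieved DAX1 repression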
Target sequence (P51843 207-470 limits assumed): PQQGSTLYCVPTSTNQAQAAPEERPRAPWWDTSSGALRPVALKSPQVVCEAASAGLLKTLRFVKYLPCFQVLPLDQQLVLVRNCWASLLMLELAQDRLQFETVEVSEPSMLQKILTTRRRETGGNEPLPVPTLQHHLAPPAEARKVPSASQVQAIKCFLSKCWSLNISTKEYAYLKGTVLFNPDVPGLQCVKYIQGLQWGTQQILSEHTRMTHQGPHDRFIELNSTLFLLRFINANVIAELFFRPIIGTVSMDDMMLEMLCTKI
DAX1 inh-2 = blocks DAX1 repression of SF-1 activated StAR promoter. inhibition, % at 6.8 µM. 370,000 compounds, 1.1% hits. AID 652010. HEK293T StAR-luciferase reporter, SF-1/DAX-1 repression relief;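 active = inhibition above the mean over all tested compounds plus 3 SD, cut at about 3.6% in these data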;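 note: 0% = DAX-1 cells with DMSO and 100% = cells lacking DAX-1 with DMSO; higher inhibition means more luminescence from relief of DAX-1 repression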
hgDAF-12 ag = hgDAF-12 agonism, primary luciferase screen. HEK293 GAL4-hgDAF12 UAS-luciferase reporter, agonist luminescence; normalized to butyrate control. activation, % at 6.8 µM. 370,000 compounds, 1.8% hits. AID 687014;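 active = activation above a cutoff set at the mean of all screened compounds plus 3 SD, cut at about 10% in these data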;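 note: 0% = DMSO wells and 100% = sodium butyrate wells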
Active calls of the source: *; nt = no result given; ! = not active in a repeat. The list is not random: actives were taken first. Their share in the collection is about 4.1%.

SMILES	ssDAF-12 act	hcDAF12 agonist	DAX1 inh-1	DAX1 inh-2	hgDAF-12 ag
Nc1cc(C(=O)c2ccccc2)ccc1N1CCOCC1	-0.4	0.8	1.0	0.9	1.3
CCCCCCCCN1C(=O)[C@@H](CC(=O)N2CCN(C(=O)c3ccco3)CC2)C[C@@]2(C(=O)OC)C1=C[C@H](COCc1ccccc1)O[C@@H]2C	-0.9	-2.4	nt	1.2	1.9
CCOC(=O)C1=C(C)Nc2nc3ccccc3n2C1c1ccccc1 (stereo not given)	-0.7	0.5	5.4*	0.4	0.5
CCOC(=O)CC[C@@H]1CC[C@]2(CCCN(C(=O)c3ccno3)C2)O1	-1.5	-1.4	nt	0.5	4.3
CCCC(C(=O)NCC1CCCO1)N(C(=O)CNS(=O)(=O)c1ccccc1)c1ccc(F)cc1 (stereo not given)	-1.3	-1.9	4.6*	-0.4	-1.4
N#C[C@H](N)[C@H]1O[C@@H](n2ccc(=O)[nH]c2=O)[C@H](O)[C@@H]1O	-1.3	0.8	nt	0.7	0.4
COc1ccc(OCC(=O)NCC(c2cccs2)N2CCOCC2)cc1 (stereo not given)	-1.0	1.6	-0.6	1.7	-4.0
Oc1ccc(/C=N/N2CCOCC2)c(O)c1O	-1.8	-0.1	6.2*	-0.5	4.5
CCC[C@H]1[C@@H](NC(=O)c2ccc(OC)cc2)CC[C@@]23CCCN2C(=O)CCC[C@@H]13	-1.9	0.2	nt	nt	-1.6
Cc1cccc(NC(=O)CNC(=O)[C@@H](Cc2ccccc2)NC(=O)[C@H]2O[C@@H](n3ccc(=O)[nH]c3=O)[C@H](O)[C@@H]2O)c1C	-1.6	-0.8	nt	-0.5	-3.8
COc1nc(C)nc2c1sc1nc3c(cc12)COC(C)(C)C3	0.2	0.3	2.2	3.9*	13.0*
CCOC(=O)/C(C#N)=C\c1cn(C)c2ccccc12	-1.1	-1.0	-0.2	0.5	-1.9
COc1ccc(-n2ncc3c(NCc4cccnc4)ncnc32)cc1	0.1	3.3	2.4	2.1	11.3*
COc1ccc(N=Nc2c(C)[nH]c3ccccc23)cc1	-1.1	3.4	-0.7	-0.6	3.5
Nc1c(C(=O)N2CCN(CCc3ccccc3)CC2)cnn1-c1ccccc1	-0.1	-0.2	nt	0.4	-0.9
Cc1ccc(OCC(=O)Nc2ccc(C)c(F)c2)c([N+](=O)[O-])n1	-0.1	1.0	1.9	3.7*	7.5
Cc1ccc(-c2c(NC(=O)C3CC3)nc3ncccn23)cc1	-1.6	-0.5	nt	1.1	2.6
CCOc1ccc(N(CC(=O)Nc2c(C)n(C)n(-c3ccccc3)c2=O)S(=O)(=O)c2ccc(C)c(C)c2)cc1	-1.2	-2.9	nt	-1.4	-1.2
Cc1cc(C)c(NC(=O)C2CCCN2CCC(C)C)c(C)c1 (stereo not given)	-1.0	-1.3	4.8*	-0.2	0.1
COC(=O)C1CN(Cc2ccccc2)CCS(=O)(=O)N1Cc1ccccc1 (stereo not given)	-1.3	-1.1	nt	-0.1	2.4
Cn1c(=NC(=O)c2ccccc2[N+](=O)[O-])sc2cc(S(C)(=O)=O)ccc21	-0.3	5.5	2.2	4.3*	12.4*
Cc1ccc(C2(COC(=O)C(C)C)CO2)c(OC(=O)C(C)C)c1 (stereo not given)	-1.7	0.4	4.6*	0.2	2.3
C[C@@H]1CNC(=O)c2c(C(=O)N(C)Cc3ccccc3)ncn21	0.0	0.7	nt	0.3	3.0
O=C(CCC(=O)c1cccs1)NCCc1ccc(F)cc1	-0.1	3.0	2.0	3.8*	-3.1
C/C(CC(=O)Nc1ccccn1)=N\NC(=O)C(=O)Nc1cccc(C)c1	-1.6	-1.0	0.4	0.1	-1.3
SMILES	ssDAF-12 act	hcDAF12 agonist	DAX1 inh-1	DAX1 inh-2	hgDAF-12 ag
O=C(Nc1ccc(Cl)cc1)Nc1cccc(C(=O)O)c1	-0.7	4.7	nt	2.9	11.9*
Cc1nn(CC(=O)Nc2cccc(Cl)c2)c(=O)c2cc(-c3ccccc3)nn12	-1.2	-0.1	1.1	-0.2	1.5
Cc1ccc(-c2onc3ccc(Br)cc23)cc1	0.2	1.9	1.4	1.2	0.0
S=C(Nc1cccnc1)N1CCc2ccccc21	-0.3	6.4*	0.4	0.1	1.6
N#C[C@H]1C(O)C(O)c2ccccc2N1C(=O)c1ccccc1 (stereo not given in full)	-1.1	0.4	4.3*	-0.3	-0.2
O=C1Nc2ccccc2OC1CC(=O)N1CCOCC1 (stereo not given)	-0.7	2.5	6.0*	0.9	2.8
CC1(C(=O)N/N=C/c2ccccc2)CC1(Br)Br (stereo not given)	-0.9	-0.4	-0.7	1.0	-2.0
COc1ccc(C2=Nc3cccc4cccc(c34)N2)cc1	0.1	3.1	-0.3	0.9	4.2
NNc1ncnc2sc3c(c12)CCC3	0.7	3.9	6.3*	1.3	11.6*
c1ccc2ncc(-n3cnnn3)cc2c1	-0.9	2.2	0.1	-0.4	2.0
CCO[C@H]1OC(C(=O)NC2CC2)=C[C@@H](C2CCCCC2)[C@@H]1CCCO	-1.6	-0.8	1.0	-0.3	-0.2
COC(=O)[C@]12C[C@H](CC(=O)NCCc3ccccc3OC)C(=O)N(Cc3ccc(Cl)cc3Cl)C1=C[C@H](C(C)(C)C)O[C@@H]2C	-2.0	-1.9	nt	-2.0	-0.5
Cc1nc2c(C)cccn2c1/C(O)=C1\C(=O)C(=O)N(CCN(C)C)C1c1ccccc1 (stereo not given)	1.0*	-1.7	5.8*	0.3	-1.4
CCCC[C@H]1C2CC(OC(=O)Nc3cccc(C(F)(F)F)c3)C(C2)[C@H]2CCCCN21 (stereo not given in full)	-1.2	-0.6	nt	-0.1	7.2
COc1ccc(C2CC(=O)C(c3ccc(C#N)cc3)=CN2Cc2ccccc2)cc1 (stereo not given)	-1.5	-3.3	nt	-1.3	-0.7
COc1ccccc1C1CC(=O)Oc2cc(C)c(Cl)cc21 (stereo not given)	-0.2	-0.8	0.0	-0.8	1.5
COc1cc(NC(=O)C/C(C)=N/NC(=O)Cc2ccc(Cl)cc2)c(OC)cc1Cl	-0.8	-2.0	-0.2	0.0	-4.4
Fc1ccc(NC(=S)N2CCc3ccccc3C2)c(F)c1	0.2	2.9	5.6*	0.8	1.1
C[N+](C)(C)CCOC(=O)CCC(=O)OCC[N+](C)(C)C	-0.7	-1.0	-0.2	0.6	11.1*!
CCOc1ccccc1NC(=O)COC(=O)c1cc[n+]([O-])cc1	0.0	-1.1	5.4*	-0.1	-2.2
O=C1NC(=O)/C(=C/c2ccc(O)cc2)S1	-0.8	0.5	1.2	1.4	13.9*
CCOC(=O)/C=C(\C)N1N=C(c2ccccc2)CC1c1ccccc1 (stereo not given)	0.0	6.7*	2.5	2.4	9.7

Screens from PubChem.
